# This is a sample that favours compounds with a hit; in the whole collection about 12% have one here.
# Pf growth 48h: Primary qHTS for delayed death inhibitors of the malarial parasite plastid, 48 hour incubation; P. falciparum luciferase growth in erythrocytes, 48 h; Potency, µM (titrated, usually from 28.7 µM), actives largely listed as inhibitors; 310,000 tested, 5.9% active; AID 504832, 2011
#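 Luciferase-expressing parasites in RBCs, 2% Hct / 0.1% parasitemia final; RPMI 1640 + 0.5% Albumax; 37 C, 5% CO2, one generation; luminescence read-out, lower signal = inhibition.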
# HCV inh: qHTS Assay for Inhibitors of Hepatitis C Virus (HCV); Huh7.5.1 HCVcc-Cre infection, luciferase reporter, 44 h; Potency, µM (doses to about 41.8 µM), actives largely listed as inhibitors; 340,000 tested, 3.4% active; AID 651820, 2012
#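 After 44 h co-culture of compound, cells and HCVcc-Cre (~0.5 moi), substrate is added for 15 min at room temperature and luciferase measured over 15 sec. Cells were seeded at 1,000/well and pre-cultured 4 h.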
# Pf growth 96h: Primary qHTS for delayed death inhibitors of the malarial parasite plastid, 96 hour incubation | P. falciparum luciferase reporter growth, 96 h | 320,000 tested, 6.9% active | Potency, µM (highest dose often 28.7 µM), usual class: inhibitors | AID 504834, 2011
#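 Plates of compound plus infected erythrocytes (2% hematocrit, 0.05% parasitemia final) incubate 96 hours, 37 C, 5% CO2. Detection reagent added; reduced luminescence from the parasites' luciferase reporter flags inhibition.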
# AMA1-RON2 inh: qHTS for Inhibitors of AMA1-RON; Towards Development of Antimalarial Drug Lead: Primary Screen. Plasmodium falciparum AMA1 (3D7) - RON2 peptide interaction. AlphaScreen AMA1-biotinylated RON2 peptide binding. Potency, µM (top dose mostly 58.2 µM), usual class: inhibitors. 360,000 tested, 0.2% active. AID 720542, 2013; further: nearly all actives have a fitted effect of over 45% in size
#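 AMA1 (3D7) with his tag at 25 nM final met compounds first, then biotinylated RON2 peptide at 25 nM; detection used donor plus acceptor beads, 10 µg/mL apiece, read by AlphaScreen after 30 min at room temperature.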
# NS1 inh: qHTS Assay for Inhibitors of Influenza NS1 Protein Function; Potency, µM (doses to about 46.1 µM); 270,000 tested, 0.4% active; calls by dose curve; further: actives are rising curves; nearly all actives have a fitted effect of over 50% in size
#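 Compounds were scored for reversing the slow growth caused by influenza A NS1 in S. cerevisiae, measured by optical density at 600 nm. Assay medium contained 2% galactose at pH 6.0; NS1-free yeast of the same strain were the positive control.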
# SARS PLpro yeast: qHTS of Yeast-based Assay for SARS-CoV PLP. S. cerevisiae expressing SARS-CoV PLpro, growth rescue. Potency, µM (series often up to 32.9 µM), hits mostly activators. 330,000 tested, 0.19% active; calls by dose curve; further: nearly all actives have a fitted effect of over 55% in size
# Numbers stand for hits; . = inactive; ? = inconclusive; / = no result given; [ ] = another dose, or the depositor's remark. Unless noted, the call rests on the fitted dose curve; in most records, active means well fitted curve in the direction sought with a large enough effect; inconclusive means small, poorly fitted or top-dose-only effect, or another doubt; inactive means no such curve, though single readings can be large; an effect the other way counts as inactive or inconclusive.
SMILES,Pf growth 48h,HCV inh,Pf growth 96h,AMA1-RON2 inh,NS1 inh,SARS PLpro yeast
Cc1cc(C)nc(NN=C2CCCC2)n1,12µM,.,?,.,.,.
Cc1ccc2nc(-c3ccc(NC(=O)CCN4C(=O)c5ccccc5C4=O)cc3)sc2c1,.,.,.,.,?,?
CC(C)NC(=O)C1(C)CCN1C(=O)c1cccc(F)c1 (centres undefined),/,/,/,.,/,/
CCn1c(C)nc2cc(C(=O)N/N=C(\C)c3ccccc3O)ccc21,.,10µM,.,.,/,.
O=C(Nc1ccc(Cl)c(C(=O)N2CCOCC2)c1)c1ccccc1,?,?,.,.,.,.
Cc1c(N(C)S(=O)(=O)c2ccc(Cl)c(C(=O)N3CCC(C(N)=O)CC3)c2)c(=O)n(-c2ccccc2)n1C,.,.,.,.,/,.
CCOc1ccsc1C(=O)O,.,3.2µM,.,.,.,.
CCOC(=O)c1c(-c2ccccc2)csc1NC(=S)NC,.,.,.,.,.,.
COc1ccc(/C=N/Nc2nc(-c3ccc(C)cc3)c(NC(C)=O)s2)cc1OC,1.17µM,.,1.17µM,.,?,.
N=c1n(CCO)c2ccccc2n1Cc1ccc(Cl)cc1,/,.,.,.,.,.
CC1=CC2=NC(=O)/C(=C\c3cc(C)n(-c4ccc(F)cc4)c3C)C(=N)N2O1,4.7µM,?,?,.,.,.
C[C@]12CCC(=O)C[C@@H]1CC[C@@H]1[C@@H]2CC[C@]2(C)[C@@H](C(=O)COC(=O)CCC(=O)O)CC[C@@H]12,.,.,.,.,.,.
COc1ccc(NC(=S)N2CCC(N(C)CC3CCCO3)CC2)cc1 (centres undefined),.,.,.,.,.,.
O=c1[nH]c(CN2CCN(C/C=C/c3ccccc3)CC2)nc2cc(Cl)ccc12,?,14µM,.,.,.,.
O=C(Nc1c2c(nn1-c1ccc(F)cc1)CSC2)c1ccc(S(=O)(=O)N2CCOCC2)cc1,?,.,.,.,.,.
COc1ccc(NC(=O)CN(C)C(=O)c2c(-c3c(F)cccc3Cl)noc2C)cc1,?,.,?,.,/,.
CCN(CC)S(=O)(=O)c1ccc(O)c(NC(=O)c2cc(-c3cc(OC)c(OC)c(OC)c3)nc3ccccc23)c1,?,?,1.2µM,?,.,.
Cc1ccc(NC(=O)c2c(-c3c(F)cccc3Cl)noc2C)cc1F,9.28µM,?,?,.,.,.
CC(C)OCCCNc1ncc2c(n1)CC(c1ccc(N(C)C)cc1)CC2=O (centres undefined),.,.,.[5.75 µM],.,?,.
Cc1cccnc1NC(=O)C1CCN(S(=O)(=O)c2c(C)noc2/C=C/c2ccco2)CC1,?,.,?,.,.,.
O=C(Cc1ccccc1)Nc1cccc(C(=O)O)c1O,.,.,.,.,/,.
N=c1n(Cc2ccccc2)c2ccccc2n1CC(O)COc1ccc(Cl)cc1Cl (centres undefined),?,11µM,.,.,.,.
CC(/C=C/c1ccccc1)=N\NC(=S)NC(C)C,.,?,4.7µM,.,.,.
CCc1ccc(S(=O)(=O)N2CCN(c3ncccn3)CC2)cc1,.,.,?,.,.,.
Cc1oc(-c2ccccc2)cc1C(=O)NC1CCN(Cc2ccccc2)CC1,.,?,.,.,.,.
SMILES,Pf growth 48h,HCV inh,Pf growth 96h,AMA1-RON2 inh,NS1 inh,SARS PLpro yeast
CCc1ccc(CNC(=O)c2ccc(OC3CCN(C(=O)COC)CC3)cc2)nc1,.,/,.,.,.,.
Cc1ccc2nc(-c3ccccn3)[nH]c2c1,.,.,?,.,.,.
O=C1C2CCCN2C(c2cccnc2)N1c1ccc(Cl)cc1 (centres undefined),?,.,.,.,.,.
CN(C)CCN(C(=O)CCS(=O)(=O)c1ccccc1)c1nc2c(F)cccc2s1,.,.,2.62µM,.,.,.
CCN1CCN(C(=O)CN(c2ccc(F)cc2)S(=O)(=O)c2ccc(OC)c(OC)c2)CC1,.,.,6.6µM,.,.,.
Cc1ccc(NC(=O)C2CCCN(c3ncccn3)C2)c(C)c1 (centres undefined),.,.,13µM,.,.,.

# From PubChem
